From PubChem BioAssay
Rows were chosen to be rich in hits. Some 1.7% of all compounds tested hit in one or more screens of this group.
MRP reversal – compounds reversing MRP-mediated drug resistance. H69AR cells + 2 uM doxorubicin, CellTiter-Glo, 72 h. differential viability (reversal), % at 10 µM. 0.04% of 85,000 active. AID 602;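 active = viability drop by adding the cancer drug above about 55%, with treated viability meeting a 40% cutoff, limit read from the data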;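 also: larger differential means the compound sensitizes cells more to doxorubicin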
GALR2 blocker – antagonists of human galanin receptor 2 (GALR2) | O43603 | GALR2-expressing cells, antagonist mode | inhibition, % at 4 µM | 0.39% of 140,000 active | AID 828; in the data active = inhibition above about 27%;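 also: cells stimulated with galanin 1-16 at roughly its EC80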
S1P2 ag – S1P2 (human) receptor agonism; AID 729; O95136; S1P2-expressing cell line, agonist reporter read-out; activation, % at 4.5 µM; 0.46% of 97,000 active; in the data active = activation above about 16%
Target sequence (O95136 whole entry, looked up): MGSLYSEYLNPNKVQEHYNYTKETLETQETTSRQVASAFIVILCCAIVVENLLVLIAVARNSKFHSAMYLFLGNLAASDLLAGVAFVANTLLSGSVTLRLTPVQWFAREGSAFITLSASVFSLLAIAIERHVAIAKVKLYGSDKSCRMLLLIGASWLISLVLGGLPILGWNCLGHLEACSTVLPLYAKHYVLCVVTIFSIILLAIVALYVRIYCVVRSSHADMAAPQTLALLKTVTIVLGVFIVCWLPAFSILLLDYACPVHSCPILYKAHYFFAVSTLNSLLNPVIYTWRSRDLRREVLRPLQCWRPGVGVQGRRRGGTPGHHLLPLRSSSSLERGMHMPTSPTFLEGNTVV
S1P2 blocker – antagonists of human S1P2 receptor; O95136; cell-based S1P2 antagonist assay, inhibition at 5 uM; inhibition, % at 5 µM; 0.21% of 97,000 active; AID 736; in the data active = inhibition above about 45%;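 also: CRE beta-lactamase reporter cells expressing human S1P2 stimulated with S1P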
MRP-1 activ – MRP-1 activation; H69AR cells + doxorubicin, viability rescue, CellTiter-Glo; viability increase, % at 10 µM; 0.61% of 140,000 active;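 active = viability gain under doxorubicin at or above a set limit, the compound median plus 3 SD, cut at about 4.7% in these data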;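 also: MRP-1 overexpressing cells given doxorubicin 25 µM after compound pretreatment; 18-22 h compound pretreatment then 72 h with doxorubicin before readout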
GALR2 agonist – GALR2 (human) receptor agonism | GALR2-expressing cells, agonist activation read-out | 0.48% of 140,000 active | activation, % (concentration not given with the values); in the data active = activation above about 5%, passing the limit was not always enough
GALR2 ag confirm – confirmation of human galanin receptor 2 (GALR2) agonists. activation, % at 5.6 µM. shares compounds with GALR2 agonist. 10% of 460 active. GALR2-expressing cells, agonist activation; in the data active = activation above about 8.4%
BLA activ ctr – activates beta-lactamase reporter in GALR2 agonist counterscreen; CHO NFAT-bla reporter, beta-lactamase FRET activation; 10% of 460 active; activation, % at 5.6 µM; shares compounds with GALR2 agonist; AID 865;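 active = activation above the screen-wide mean activation plus 3 SD, cut at about 8% in these data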
A number is an active result; i = inactive; nt = no result given; ! = not active in a repeat.

SMILES | MRP reversal | GALR2 blocker | S1P2 ag | S1P2 blocker | MRP-1 activ | GALR2 agonist | GALR2 ag confirm | BLA activ ctr
COC(=O)CN1C(=O)C2(OCCCO2)c2ccccc21 | i | i | i | i | i | i | nt | nt
CCn1cc(C(=O)NCc2ccco2)c2cc(OC)c(OC)cc2c1=O | nt | i | i | i | i | i | nt | nt
O=C(N/N=C/c1c(F)cccc1Cl)c1ccc(Cn2cc(Br)cn2)o1 | nt | i | nt | nt | i | 40.0 | i | i
O=c1[nH]c2ccccc2nc1-c1cccs1 | i | i | i | i | i | 12 | i | i
CCn1c(=O)cc(OCC(=O)Nc2cccnc2)c2ccccc21 | i | i | i | i | i | i | nt | nt
COCC(C)NC(=O)COc1ccc(Cl)cc1Cl (configuration not stated) | i | i | i | i | i | i | i | i
COc1cc(OC)cc(C(=O)NCCCN2CCN(CCCNC(=O)c3cc(OC)cc(OC)c3)CC2)c1 | nt | i | nt | nt | i | i | nt | nt
COc1ccc(/C=N/Nc2nnc(-c3ccccc3)c(=O)[nH]2)cc1 | nt | i | nt | nt | i | i | nt | nt
CCN(CC)c1ccc(NC(=O)Cn2c(C(C)NC(=O)c3ccccc3)nc3ccccc32)cc1 (configuration not stated) | nt | i | nt | nt | i | 11 | i | i
Cc1cc(C)cc(NC(=O)/C(C#N)=C/c2cn(CC(=O)NCc3ccco3)c3ccccc23)c1 | nt | i | nt | nt | i | 52.1 | 26.0 | 23.6
Cc1ccc(C(=O)COC(=O)c2cn(-c3ccccc3)nc2-c2ccccc2)cc1[N+](=O)[O-] | nt | i | nt | nt | i | i | nt | nt
CCCCCCc1cc2cc(S(=O)(=O)c3ccc(F)c(Cl)c3)c(=O)oc2cc1O | nt | i | nt | nt | i | 19.3 | 26.0 | 50.5
O=C(N/N=C/c1ccc(-c2ccccc2[N+](=O)[O-])o1)c1cncc(Br)c1 | nt | i | nt | nt | i | i | nt | nt
Cc1cccc(-n2cnc3cc(C(=O)N4CCc5ccccc54)ccc32)c1 | nt | i | nt | nt | i | i | nt | nt
CCCSc1nc2c(cnn2-c2ccccc2)c(=O)[nH]1 | i | i | nt | nt | i | i | nt | nt
O=C1/C(=C/c2ccco2)N=C(N2CCCCC2)N1c1ccccc1 | nt | i | nt | nt | i | i | nt | nt
CC1CC(C)CN(CCCNC(=O)c2csc3c2CCCC3)C1 (configuration not stated) | i | i | i | i | i | 108 | i | i
CN(C)CCNC(=O)NC(=O)c1ccc(Cl)cc1 | nt | i | nt | nt | i | 21 | i | i
CCN1C(=O)N/C(=C/c2ccc(C)o2)C1=O | nt | i | nt | nt | i | i | nt | nt
c1ccc2[nH]c(-c3ccnc4ccccc34)nc2c1 | i | i | i | i | i | 12.1! | i | i
Cc1ccc(-c2nn(CC(N)=O)c(=O)c3ccccc23)cc1S(=O)(=O)N(C)C | i | i | i | i | i | 33.8 | i | i
O=C1CC(N2CCC(c3nc4ccccc4o3)CC2)C(=O)N1c1ccc(Cl)cc1 (configuration not stated) | i | i | i | i | nt | i | nt | nt
O=c1[nH]c(/C=C/c2ccccc2OC(F)F)nc2c1cnn2-c1ccccc1 | nt | i | nt | nt | i | 15.2 | 8.8 | i
Cc1cc(C(=O)c2ccc(C(C)(C)C)cc2)c(NC(=O)CCl)s1 | nt | i | nt | nt | i | i | nt | nt
COc1ccc(C(=O)c2sc(Nc3cccc(OC)c3)c(C(=O)Nc3cccc(C)c3C)c2N)cc1 | nt | i | i | i | i | 16.2 | i | i
SMILES | MRP reversal | GALR2 blocker | S1P2 ag | S1P2 blocker | MRP-1 activ | GALR2 agonist | GALR2 ag confirm | BLA activ ctr
Cc1cc2c(C)cc(=O)oc2c2c1NCCC2 | i | i | i | i | i | 13.4 | i | i
Cc1cc(C)nc(/N=C(\N)Nc2ccc(F)c([N+](=O)[O-])c2)n1 | nt | i | i | i | i | i | nt | nt
CCOC(=O)c1ccc(NC(=O)CCc2ccc(CC)o2)cc1 | i | i | i | i | i | i | i | i
On1nnc2ccc3ccccc3c21 | nt | i | nt | nt | i | i | nt | nt
CN=C(Nc1cc(Cl)ccc1Cl)SC1CC(=O)N(c2ccc(C(=O)OC)cc2)C1=O (configuration not stated) | nt | i | i | i | i | i | nt | nt
COC(=O)C1=CN(C2CC2)C=C(C(=O)OC)C1c1ccccc1OC | i | i | i | i | i | i | i | i
CCC(C)N=CC1=C(O)C(C(=O)OC)C(C)(C)CC1=O (configuration not stated) | i | i | i | i | i | 49 | i | i
COc1cc(OC)cc(C(=O)NCC(=O)OCC(=O)C(C)(C)C)c1 | nt | i | nt | nt | i | i | nt | nt
CCOc1cccc(SCc2noc(C(=O)NCCOC)c2C(=O)O)c1 | nt | i | i | i | i | 59 | i | i
COc1ccc(/C=N/NC(=O)c2ccc(C)cc2)cc1CN1CCN(c2ccc(F)cc2)CC1 | nt | i | i | i | i | i | nt | nt
COC(=O)C1=CN(C)C=C(C(=O)OC)C1c1ccc(O)c(OC)c1 | i | i | i | i | i | i | nt | nt
Cc1nnc(SCC(=O)Nc2sc3c(c2C(=O)c2ccccc2)CCCC3)s1 | nt | i | nt | nt | i | i | nt | nt
CCCCCCc1cc2cc(C(=O)NC)c(=N)oc2cc1O | nt | i | i | i | i | i | nt | nt
COc1ccccc1-c1cc(C(F)(F)F)n2ncc(S(=O)(=O)c3ccccc3)c2n1 | nt | i | i | i | i | i | nt | nt
Cc1c(C(=O)N/N=C/c2ccc(-c3ccccc3[N+](=O)[O-])o2)sc(N)c1C#N | nt | i | nt | nt | i | 16 | 9.2 | 11
CC(=O)Oc1c(C)cc(Cl)cc1C(=O)Nc1ccc([N+](=O)[O-])cc1Cl | nt | i | nt | nt | i | i | nt | nt
CCOC(=O)c1c(CSC(=N)N)n(-c2ccc(Br)cc2)c2cc(Br)c(OC(C)=O)cc12 | nt | i | nt | nt | i | 34 | i | i
O=C(Nc1ccc(N2CCN(c3ccc(O)cc3)CC2)cc1)Oc1ccccc1 | i | i | i | i | i | 13 | i | i
Cc1ccccc1-c1nc2ccccc2[nH]1 | i | i | i | i | i | i | nt | nt
CCNCCNc1ccc(Cl)cc1[N+](=O)[O-] | nt | i | i | i | nt | i | nt | nt
CC(=O)c1ccc(NC(=O)c2cccs2)cc1 | i | i | i | i | i | i | nt | nt
O=C(CC1CCCCC1)Nc1ccccc1-c1ccccc1 | nt | i | nt | nt | i | i | nt | nt
N/C(=N\O)c1ccc(NC(=O)c2cccs2)cc1 | i | i | nt | nt | i | 25.2 | i | i
CCOc1ccc(Br)cc1C(=O)Nc1ccc(C(=O)NCC(C)C)cc1 | nt | i | nt | nt | i | 14.1 | 12.9 | i
CCc1cc2c(CN3CCN(CCO)CC3)cc(=O)oc2cc1O | i | i | i | i | i | i | i | i
Cc1ccc(CN2C(=O)N/C(=C\c3ccc(N4CCOCC4)cc3)C2=O)cc1 | nt | i | nt | nt | i | 8.7 | i | i
Cc1ccsc1/C=N/NC(=O)CSCc1ccc(Cl)cc1 | nt | i | i | i | i | i | nt | nt
O=S(=O)(c1ccc(N2CCN(CCO)CC2)nc1)N1CCCCC1 | i | i | i | i | i | 21.5 | i | i
